High-throughput results: PubChem, National Center for Advancing Translational Sciences (NCATS)
In the library only some 2.4% were active in any assay of this set; here they are far more common.
D2 ag-1 = Beta-Arrestin HTS for Positive Allosteric Modulators of the Human D2 Dopamine Receptor: Agonists | activation, % (test concentration not listed) | AID 624465, 2012 | DiscoveRx PathHunter D2 beta-arrestin, luminescence, 90 min; 100% = 57 uM dopamine signal | D(2) dopamine receptor (Homo sapiens), P14416 | 0.084% of 360,000 active; in the data active = activation above about 40%; inconclusive = between about 15% and that limit
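Agonist mode: compounds alone added to overnight-plated D2 PathHunter cells for 90 min at 37 C, with 57 uM final dopamine (EC100) defining full response. Beta-arrestin recruitment detected by chemiluminescent reagent, read after 1 h at ambient temperature.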
D2 antagonist = HTS Assay for Allosteric Antagonists of the Human D2 Dopamine Receptor: Primary Screen for Antagonists; AID 485344, 2010; 2% of 340,000 active; HEK293 TREx D2 cells, calcium flux, dopamine EC80; inhibition, % at 10 µM; D(2) dopamine receptor (Homo sapiens), P14416; in the data active = inhibition above about 30%; inactive = below that, where a call was filed; also: 0% is about no effect
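Measurement of antagonist activity uses fluorescent calcium dye in inducible HEK293 T-REx D2 cells: 10 s baseline, compound addition with 180 s read, EC80 dopamine addition with a further 180 s read.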
D2 ag-2 = HTS Assay for Allosteric Agonists of the Human D2 Dopamine Receptor: Primary Screen for Agonists; 0.53% of 340,000 active; AID 485358, 2010; activation, % at 2 µM; HEK293 T-REx D2 cells, calcium flux agonist mode;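 active = activation over 3 SD above normal in the single-dose calcium agonist read, cut at about 30% in these data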; also: 0% is about no effect
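HEK293 Trex D2 cells, tetracycline-induced, o/n 30 C 5% CO2; no-wash Ca dye, RT 30–90 min; 10-cycle baseline, 23 nl cpd added, kinetic Ca read 180 s; agonist hits = positive Ca response.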
D2 PAM-1 = HTS Assay for Positive Allosteric Modulators of the Human D2 Dopamine Receptor: Primary Screen for Potentiators | D(2) dopamine receptor (Homo sapiens), P14416 | HEK293 T-REx D2, calcium flux, EC20 dopamine potentiation | potentiation, % at 10 µM | 0.34% of 340,000 active | AID 485347, 2010;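 active = potentiation over 3 SD above the plate norm, cut at about 30% in these data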; also: 0% is about no effect
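Tetracycline-induced HEK293 T-REx cells force-coupled to calcium signalling expressed D2; compounds were pin-added after a 10 s baseline, read kinetically 180 s, then an EC20 dopamine challenge followed with a further 180 s calcium read.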
D2 PAM-2 = Beta-Arrestin HTS for Positive Allosteric Modulators of the Human D2 Dopamine Receptor: Potentiators; D(2) dopamine receptor (Homo sapiens), P14416; DiscoveRx D2 beta-arrestin cells, luminescence, 90 min; 100% = 57 uM dopamine signal; potentiation, % (no concentration beside the values); 0.23% of 360,000 active; AID 624464, 2012; in the data active = potentiation above about 50%; inconclusive = mostly about 30% to 49%
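PathHunter beta-arrestin assay in DiscoveRx D2 cells. Compounds were added with an EC20 of dopamine (50 nM final) for 90 min at 37 deg C. Luminescence was read 1 h after detection reagent, with 57 uM dopamine as the EC100 control.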
D3 ag = qHTS of D3 Dopamine Receptor Agonist: D3 Dopamine Receptor B-arrestin Agonist Confirmatory Assay. shares compounds with D2 ag-2. DiscoveRx D3 beta-arrestin cells, luminescence, 90 min. Potency, µM (doses to about 76.9 µM), without a hit: at the highest dose activation, hits mostly activators. 4% of 2,300 active;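 also: potency is read from the fitted curve at half-maximal effect; 100% = dopamine control response; nearly all actives have a fitted effect of over 70% in size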
Target sequence (P35462 whole entry, looked up): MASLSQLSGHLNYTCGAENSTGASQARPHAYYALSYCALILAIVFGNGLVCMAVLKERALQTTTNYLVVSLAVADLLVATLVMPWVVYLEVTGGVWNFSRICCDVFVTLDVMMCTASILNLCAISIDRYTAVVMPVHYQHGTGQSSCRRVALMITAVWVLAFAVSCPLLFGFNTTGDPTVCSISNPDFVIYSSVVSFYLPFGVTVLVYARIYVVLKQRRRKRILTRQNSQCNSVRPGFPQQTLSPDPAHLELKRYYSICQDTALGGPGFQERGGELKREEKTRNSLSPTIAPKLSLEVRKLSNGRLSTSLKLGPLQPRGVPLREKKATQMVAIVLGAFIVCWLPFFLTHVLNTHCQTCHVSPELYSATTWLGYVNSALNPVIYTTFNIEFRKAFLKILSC
D2 ag-3 = qHTS of D3 Dopamine Receptor Agonist: D2 Dopamine Receptor B-arrestin Agonist Counterscreen. 5.9% of 2,300 active. DiscoveRx PathHunter D2 beta-arrestin, luminescence, 90 min; response scale: percent relative to full dopamine signal. AID 720507, 2013. Potency, µM (highest dose often 76.9 µM), without a hit: top-dose activation, usual class: activators. shares compounds with D2 ag-2; also: potency is read from the fitted curve at half-maximal effect; % of control where 0% means no effect; nearly all actives have a fitted effect of over 70% in size
* marks the source's active call; other numbers are inactive results; u = inconclusive; x = no result shown; ! = a repeat was not active. Unless noted, calls follow the shape of the dose curve; as a rule, active = well fitted activation curve with a large enough effect; inconclusive = small, poorly fitted or top-dose-only effect; inactive = flat fitted curve, though single readings scatter.

SMILES	D2 ag-1	D2 antagonist	D2 ag-2	D2 PAM-1	D2 PAM-2	D3 ag	D2 ag-3
Cc1ncc(C[n+]2csc(CCO)c2C)c(N)n1	-4	68*!	55*!	-13	-8	0%	-5%
CC(=O)Nc1cc(C(=O)NCc2ccc(C)cc2)ccc1Sc1ccc(C)cc1	x	x	1	10	x	x	x
Cc1ccc(C(=O)OCC(=O)N(C)c2ccccc2)c(C)c1	-3	-18	-2	-4	-12	x	x
COCCn1c(C)cc(O)c(C(c2ccc(Cl)cc2)N2CCN(c3ccccc3)CC2)c1=O (stereo unspecified)	x	x	21	-14	x	x	x
COc1cccc(N2CCN(C(=O)c3cc4c(s3)-c3c(C)cccc3OC4)CC2)c1	x	x	0	-8	x	x	x
COc1ccc(C2Nc3ccccc3NC3=C2C(=O)CC(C)(C)C3)cc1OC (stereo unspecified)	8	38*	0	-4	-6	-1%	-1%
O=C(c1cccs1)N1CCN(CCc2ccccc2)CC1	6	42*	43*	-13	-14	15%	15%
CCOC(=O)N1CCN(C(=O)C(NC(=O)c2ccc(C(C)(C)C)cc2)C(C)C)CC1 (stereo unspecified)	0	-3	0	-3	-2	x	x
Cc1ccc(N2C(=O)CS(=O)(=O)C23C(=O)N(Cc2ccc(Cl)cc2)c2ccccc23)cc1C (stereo unspecified)	x	x	0	-4	x	x	x
COc1ccc(OC)c(NC(=O)C2CCN(S(=O)(=O)c3c(C)noc3C)CC2)c1	-2	21	0	-3	-23	x	x
O=C(NCCNC(=O)c1ccco1)c1ccco1	-4	-2	-3	x	1	x	x
CCC(=O)N1CCc2cc(S(=O)(=O)CCC(=O)Nc3cccc(C)n3)ccc21	2	-15	35*	-14	0	0%	1%
CN(C)c1ccc(NC(=O)CCN2CCN(c3ccccn3)CC2)cc1	u	85*	80*	-27	u	u	0.25µM*
CCCN1C(=O)CSC1=Nc1ccccc1	1	5	1	3	-9	x	x
Cc1ccc(C(=O)CCC(=O)OCC(=O)N2c3ccccc3NC(=O)C2(C)C)cc1	-1	x	x	x	-18	x	x
Cc1ccsc1/C=N\NC(=O)CCc1c(C)n[nH]c1C	-6	-8	-1	-1	2	x	x
COC(=O)c1cc(S(=O)(=O)NCCN2CCN(c3ccccc3F)CC2)c[nH]1	-5	73*	1	0	-36	17%	7%
Cc1noc(C)c1COc1ccc(C(=O)N(C)CCOc2ccccc2)cc1	12	-22	0	-26	-2	-8%	6%
Cc1cccc(CSCCNC(=O)CSCc2ccc([N+](=O)[O-])cc2)c1	0	-14	0	-4	-21	x	x
CN(CC(=O)Nc1ccc(F)cc1)C(=O)Cn1c(=O)oc2ccccc21	3	11	0	5	5	-5%	-2%
OC(COCc1cccs1)CN1CCN(c2cccc(Cl)c2)CC1 (stereo unspecified)	u	43*	67*	-20	-24	3%	u
CCOc1ccc(NC(=O)CN(C)C(=O)C2CSC3(C)CCC(=O)N23)cc1OCC (stereo unspecified)	1	9	0	-3	0	-2%	-1%
COc1ccccc1N1CCN(CC(=O)Nc2ccc3c(c2)OCCO3)CC1	1	-24	-1	19	5	x	x
CC1(C)CC(=O)C=C(c2n[nH]nc2C2CCCCC2)C1	-6	x	x	x	2	x	x
COc1ccc(Br)cc1C(=O)Nc1cccc2ccc(C)nc12	x	x	0	-5	x	x	x
SMILES	D2 ag-1	D2 antagonist	D2 ag-2	D2 PAM-1	D2 PAM-2	D3 ag	D2 ag-3
CCOc1ccc(-c2nonc2NC(=O)c2oc3cc(C)c(C)cc3c2C)cc1OCC	x	x	x	-21	x	x	x
Cc1cc(C(=O)NNc2ccc(F)cc2F)no1	6	8	49*	-19	-6	-2%	-1%
CCOC(=O)C1(Cc2cccc(F)c2)CCN(CCCn2cccn2)CC1	0	-24	43*	-22	-23	-9%	0%
COc1cccc(NC(=O)CN(C)C(=O)c2ccc3c(c2)C(=O)N(CCC(C)C)C3=O)c1	2	-14	0	8	-1	7%	3%
O=C(NC1CCCCC1)c1cc(C2CC2)nn1-c1ccccc1	14	x	x	x	2	3%	11%
COc1ccc(NC(C)=O)cc1S(=O)(=O)NCc1ccc2c(c1)OCO2	-3	x	x	x	-20	x	x
O=C1CC(=C(c2ccccc2)c2ccccc2)C(=O)N1CCCN1CCN(c2cccc(Cl)c2)CC1	3	11	-1	-6	-20	x	x
Cc1ccc2oc(-c3ccc(C)c(NC(=O)/C=C/c4ccco4)c3)nc2c1	x	x	-1	x	x	x	x
O=C(O)COCC(=O)Nc1ccc(OCCc2ccccc2)cc1	-2	0	0	-4	-3	-4%	2%
c1ccc(OCCN2CCN(Cc3nc(-c4ccc5c(c4)OCO5)no3)CC2)cc1	6	69*	64*	-12	-3	u	u
COc1ccc(C2(CCN)CC(C)N(C)CC2C)cc1 (stereo unspecified)	0	23	31*	-17	-14	-4%	3%
CCCC(=O)Nc1cc(C)c2c(=O)oc3ccccc3c2n1	-6	-19	0	15	1	x	x
N#Cc1ccc(S(=O)(=O)N2CCC(C(=O)N3CCN(Cc4ccc5c(c4)OCO5)CC3)CC2)cc1	u	43*	35*	-12	3	2%	u
CC(=O)c1ccc(OCC(O)CN2CCN(c3ccccn3)CC2)cc1 (stereo unspecified)	47*	88*	83*	-20	94*	u	4µM*
O=C(CN1CCN(c2ccccc2F)CC1)c1ccc2cc[nH]c2c1	-4	29	28	-25	-14	9%	12%
Cc1ccc(C(=O)CCC(=O)OCC(=O)NNC(=O)c2ccc([N+](=O)[O-])cc2)cc1	1	x	x	x	28	0%	5%
O=C(CCN1CCN(c2ccccc2F)CC1)Nc1ccccc1Cl	-1	88*	70*	-24	-10	-3%	21%
